Results as given in PubChem BioAssay (NCI).
About 83,000 compounds went through this panel and 20% of them were active in at least one assay; those are over-represented in the sample as a whole.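 Step 1: grow cells in 96-well plates. Step 2: add test compound at a single concentration. Step 3: incubate 48 h. Step 4: record percent growth.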 The source made the active and inactive calls. The calls were made as follows: active = growth percent below 10; inactive = the rest.

tested on: KM12 colon; assay: NCI-60 one-dose screen, 48 h (100 = growth as untreated, 0 = no growth, -100 = all killed); settings: 10 µM unless noted

Structure (SMILES)	growth
CCOC(=O)c1sc(NS(=O)(=O)c2ccccc2)nc1C	129% (inactive)
Cc1nc(NC(=S)Nc2ccc(F)cc2)sc1C(=O)NNC(=S)Nc1ccc(F)cc1	76.6% (inactive)
N#Cc1c(N)nc(Nc2nc3ccccc3[nH]2)nc1-c1ccc(Cl)cc1	109% (inactive)
O=C(Nc1ccc(-n2cc(-c3ccncc3)c(-c3ccc(Cl)c(O)c3)n2)cc1)c1cc(C(F)(F)F)cc(C(F)(F)F)c1	28% (inactive)
CC(=O)Nc1nc(C)c(C(=O)NN)s1	102% (inactive)
CC(=O)Nc1nc(C)c(C(=O)NNS(=O)(=O)c2ccccc2)s1	125% (inactive)
Cc1[nH]n(C(=S)Nc2nc3cc(Cl)c(F)cc3s2)c(=O)c1N=Nc1ccc(F)c(Cl)c1	110% (inactive)
O=C(c1ccccc1)c1ccccc1-c1ccccc1	29.5% (inactive)
COc1cc2ncnc(-n3ncc4cc(NC(=O)Nc5ccc(Cl)c(C)c5)ccc43)c2cc1OC	25.8% (inactive)
O=C(N/N=C\c1ccc(-c2ccc(Br)cc2)o1)c1cc2oc(-c3cccc(C(F)(F)F)c3)cc2[nH]1	74% (inactive)
COc1cccc(NC(=O)NCCNc2nccc(-c3c(-c4ccc(F)cc4)nc4sccn34)n2)c1	87.7% (inactive)
CC(=O)NNC(=O)c1sc(NC(C)=O)nc1C	105% (inactive)
Nc1nc(-c2cccc(Br)c2)cc(-c2cc3ccccc3oc2=O)n1	99.2% (inactive)
COC(=O)C(Cc1cnc[nH]1)N1CC(=O)N2[C@@H](c3ccccc3)SC[C@H]2C1=O (some centres not stated)	108% (inactive)
NCCCOc1cc(Cl)ccc1NC(=O)c1cc2ccccc2cc1OCCCN	-94.9% (active)
COc1ccc2c(c1)cn1c3ccc(O)cc3[nH]c(=O)c21	9.45% (active)

Structure (SMILES)	growth
CC(=O)N1CCN(CCNC(=O)n2cc(-c3ccncc3)c(-c3cc(O)cc(Cl)c3)n2)CC1	91.3% (inactive)
CC(=O)N1CCN(CCNC(=O)n2cc(-c3ccncc3)c(-c3ccc(O)c(Cl)c3)n2)CC1	103% (inactive)
O=S(=O)(O)CCI	114% (inactive)
COC(=O)[C@@H]1[C@H](O)[C@H](C)[C@H](O)[C@H](C)/C=C\C=C(C)C(=O)Nc2c(C)c(OC(C)=O)c3c(c2O)C(=O)C(C)=C2OCOC(=C23)C(C)=C[C@@](C)(O)[C@H](O)[C@@H](C)[C@H]1OC(C)=O	119% (inactive)
O=C1OC(c2ccc(-c3ccccc3)cc2)=C/C1=C/c1c2ccccc2cc2ccccc12	97.3% (inactive)
O=c1[nH]c2cc(O)ccc2n2cc3c(F)cccc3c12	34.7% (inactive)
OC(c1ccccc1)(c1ccccc1)C(F)(F)F	92.3% (inactive)
CC(C)CCCCCOC(=O)c1ccccc1SSc1ccccc1C(=O)OCCCCCC(C)C	106% (inactive)
O=C(Nc1ccc(-n2cc(-c3ccncc3)c(-c3ccc(Cl)c(O)c3)n2)cc1)c1ccc(Cl)c(Cl)c1	0.115% (active)
Cc1nc(NC(=O)NC2CCCCC2)sc1C(=O)NN	102% (inactive)
CCS(=O)(=O)N[C@@H]1O[C@H](COC(C)=O)C(OC(C)=O)[C@H](OC(C)=O)C1OC(C)=O (some centres not stated)	106% (inactive)
COc1ccc2cn3c4ccc(O)cc4[nH]c(=O)c3c2c1	11.9% (inactive)
COc1ccc(C2CC(=O)c3c(O)cc(OC4OC(COC5OC(C)C(O)C(O)C5O)C(O)C(O)C4O)cc3O2)cc1O (configuration not stated)	124% (inactive)
CCCCn1c(Cc2ccc(OC)cc2)nc2cc(OC)c(OC)cc2c1=O	93.6% (inactive)
COc1ccc2cc(C(C)C(=O)Nc3ccc(S(=O)(=O)Nc4cc(C)on4)cc3)ccc2c1 (configuration not stated)	110% (inactive)
CC(C)(C)c1ccc(OCCOC(=O)CBr)cc1	87.7% (inactive)
